Test results taken from PubChem BioAssay (NCATS).
Activity calls are given as the source filed them. Entries that show only a call come without a potency. Calls come from the whole dose curve; as a rule, active = well fitted inhibition curve with a large enough effect; inconclusive = small, poorly fitted or top-dose-only effect; inactive = flat fitted curve, though single readings scatter.

target: Luciferin 4-monooxygenase (Photinus pyralis) (UniProt P08659); experiment: Primary firefly luciferase (FLuc) qHTS assay for identification of artifact compounds. (AID 1845220); details: purified firefly luciferase, luminescence, 5 min; series mostly up to 54.1 µM; note: nearly all actives have a fitted effect of over 60% in size
In short: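 FLuc 10 nM; luciferin 10 uM; ATP 10 uM; Tris-acetate pH 7.6, Mg-acetate 10 mM; 15 min RT preincubation; 5 min reaction; luminescence.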
Potency is the fitted concentration of half-maximal effect.

Compound | Potency | activity change, negative = inhibition | outcome
COc1cc(/C=C2\CC[C@H]3COC[C@@H](c4cc(F)c(F)c(F)c4)N3C2=O)ccc1-n1cnc(C)c1 | inactive |  | 
CNC(=O)c1cc(Oc2ccc(NC(=O)c3cccc(C(F)(F)F)c3)cc2)ccn1 | inactive |  | 
COc1cccc(OCCCN)c1-c1cc(Nc2cnc(C#N)cn2)n[nH]1 | inactive |  | 
COC(=O)C[C@H]1C(C)(C)[C@H](OC(=O)c2ccccc2)C2CC3=C4CC(=O)O[C@@H](c5ccoc5)[C@]4(C)CCC3[C@@]1(C)C2=O (some centres undefined) | inactive |  | 
OC[C@H]1O[C@@H](OC/C=C/c2ccc(O)cc2)[C@H](O)[C@@H](O)[C@@H]1O | inactive |  | 
CC(C)(CO)c1cc2cc(NC(=O)C3(c4ccc5c(c4)OC(F)(F)O5)CC3)c(F)cc2n1CC(O)CO (centres undefined) | inactive |  | 
C/C=C(\C)C(=O)O[C@H]1C[C@](C)(O)[C@H]2CC=C(C)[C@H]2[C@@H]2OC(=O)[C@H](C)[C@H]21 | inactive |  | 
Nc1nc(OCc2cc(Br)cs2)c2[nH]cnc2n1 | inactive |  | 
CC(C)(Cc1ccccc1)NCC(O)c1ccc(O)c(NS(C)(=O)=O)c1 (centres undefined) | inactive |  | 
C=C1CCCC2(C)CCC(C(C)(C)OC3OC(C)C(O)C(O)C3OC(=O)/C(C)=C\C)CC12 (centres undefined) | inactive |  | 
C=C1C(=O)OC2/C=C(\COC(C)=O)CC/C=C(\C=O)CC(OC(=O)CC(C)C)C12 (centres undefined) | inactive |  | 
NC(=O)c1nc(Nc2ccccc2)sc1NC(=O)C1CCCCC1 | inactive |  | 
CNCc1cc(-c2ccccc2F)n(S(=O)(=O)c2cccnc2)c1 | inactive |  | 
O=C(CNC(=O)c1cccc(C(F)(F)F)c1)N[C@@H]1CCN(Cc2ccc(Cl)cc2)C1 | inactive |  | 
CCCNCCc1ccc(NS(=O)(=O)c2ccc(OC(F)(F)F)cc2)cc1 | inactive |  | 
CCOC(=O)CCNc1cc(N2CCc3ccccc3CC2)nc(-c2cccnc2)n1 | inactive |  | 
NC(=O)CCCSc1nc(N)nc(-c2c(Cl)cc3c4c(cccc24)COC3)n1 | inactive |  | 
C1=Cc2ccccc2C(=C2CCN(CCCCc3nn[nH]n3)CC2)c2ccccc21 | inactive |  | 
C/C=C(/C)C(=O)O[C@H]1[C@H](OC(=O)/C(C)=C\C)[C@@]23C(CC1(C)C)[C@]1(CCC4[C@@]5(C)CC[C@H](O[C@@H]6O[C@H](C(=O)O)[C@@H](O)[C@H](O[C@@H]7O[C@H](CO)[C@H](O)[C@H](O)[C@H]7O[C@@H]7O[C@@H](C)[C@H](O)[C@@H](O)[C@H]7O[C@@H]7OC[C@@H](O)[C@H](O)[C@H]7O)[C@H]6O[C@@H]6O[C@H](CO)[C@H](O)[C@H](O)[C@H]6O)C(C)(C)C5CC[C@@]4(C)[C@]1(C)C[C@H]2O)O[C@H]3O (some centres undefined) |  | 4.78% [at 11.6 µM] (inactive) | 
O=C(NCc1ccccc1-c1ccccc1C(=O)NCCc1ccccn1)OCc1ccccc1 | inactive |  | 

Compound | Potency | activity change, negative = inhibition | outcome
O=C(NCCCc1ccccc1)C1CCC(CNS(=O)(=O)c2cccc3nsnc23)CC1 (centres undefined) | inactive |  | 
COc1cc(OC)c2c(=O)[nH]c(-c3cc(C)c(OCCO)c(C)c3)nc2c1 | 15.1 µM (active) |  | 
CC(C)(O)c1ccn2c(-c3ccc(F)c(-c4ccc(F)cc4C#N)c3)cnc2c1F | inactive |  | 
C=CC(=O)N1CC(N2CCN(C(=O)CNc3cc(C4CC4)c(Cl)cc3O)CC2)C1 | inactive |  | 
COc1ccc(NC(=O)C2C[C@H](C)CC[C@H]2C(C)C)cc1 (some centres undefined) | inactive |  | 
Fc1ccc(-c2nc(C3CCNCC3)sc2-c2ccnc(NC3CC3)n2)cc1 | inactive |  | 
O=C(Nc1ccc(-n2nc(C(F)(F)F)cc2C(F)(F)F)cc1)c1ccncc1F | inactive |  | 
CC(=O)NC(C)c1cnc(-c2cnc(Oc3ccc(OC(C)C)cc3)s2)s1 (centres undefined) | inactive |  | 
C=C1C(=O)OC2CC3(C)C(O)C(=O)C=C(C)C3CC12 (centres undefined) | inactive |  | 
CC(=O)NCc1cccc(OC[C@@H](O)CNCCc2ccc(NS(=O)(=O)c3ccccc3)cc2)c1 | inactive |  | 
Cc1c(C(=O)Nc2ccc(N3CCC(N4CCOCC4)CC3)c(C#N)c2)cnn1-c1ccc(Cl)cc1 | inactive |  | 
CC(=O)O[C@@H]1CC[C@@]2(C)C(CC[C@]3(C)C2[C@H](O)C=C2[C@H]4[C@@H](C)[C@H](C)CC[C@]4(C)CC[C@]23C)[C@@]1(C)C(=O)O (some centres undefined) | inactive |  | 
CCn1c(-c2nonc2N)nc2c(C#CCO)ncc(OCCCN)c21 | inactive |  | 
C[C@@H]1O[C@@H](O[C@H]2[C@@H](OC(=O)[C@]34CCC(C)(C)CC3C3=CCC5[C@@]6(C)C[C@H](O)[C@H](O[C@@H]7O[C@H](CO)[C@@H](O)[C@H](O)[C@H]7O[C@@H]7OC[C@@H](O)[C@H](O)[C@H]7O)[C@@](C)(C(=O)O)C6CC[C@@]5(C)[C@]3(C)CC4)OC[C@H](O)[C@@H]2O)[C@H](O)[C@H](O)[C@H]1O[C@@H]1OC[C@@H](O)[C@H](O)[C@H]1O (some centres undefined) |  |  | inactive [at 11.6 µM]
COc1ccc(S(=O)(=O)n2cnc3cc(C)c(C)cc32)cc1 | inactive |  | 
CC(=O)C1=CCC2C3CC=C4CC(O)CC(O)C4(C)C3C(O)CC12C (centres undefined) | inactive |  | 
CC(C)C[C@@H]1NC(=O)[C@@H](Cc2ccccc2)NC(=O)C(CCCCCC(=O)C2CO2)NC(=O)[C@@H]2CCCCN2C1=O (some centres undefined) | inactive |  | 
C=C1CC[C@@H](O)[C@]2(C)C[C@H]3OC(=O)C(=C)[C@H]3CC12 (some centres undefined) | inactive |  | 
CC1CCCC(O)CCC/C=C/c2cc(OS(=O)(=O)O)cc(O)c2C(=O)O1 (centres undefined) | inactive |  | 
